Source: PubChem BioAssay (NCI)
The panel holds about 79,000 compounds, 15% with a hit somewhere; the sample as a whole holds those more often. The source made the active and inactive calls. No stated cut-off is given here; in the data, active means growth inhibition above about 70%; inactive means the rest.

Key:
[1] = NCI Yeast Anticancer Drug Screen. Data for the rad50 strain (AID 155);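 further: 0% = growth of vehicle-only cultures of the same strain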; conditions: S. cerevisiae rad50 strain growth inhibition, active compounds read high
How it was run: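 Inhibition values express reduced yeast growth in compound-treated cultures relative to vehicle-treated controls.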

[2] = NCI Yeast Anticancer Drug Screen. Data for the mec2-1 strain (AID 157); conditions: S. cerevisiae mec2-1 strain, active compounds read high
How it was run: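 Cells of the genetically defined mec2-1 yeast strain are incubated with test compound. Inhibition of growth is calculated against vehicle-treated controls.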

[3] = NCI Yeast Anticancer Drug Screen. Data for the sgs1 mgt1 strain (AID 161);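 further: 0% = growth of cultures given vehicle only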; conditions: S. cerevisiae sgs1 mgt1 strain, active compounds read high
How it was run: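 Genetically altered yeast, compound exposure, growth inhibition relative to vehicle.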

[4] = NCI Yeast Anticancer Drug Screen. Data for the cln2 rad14 strain (AID 165);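 further: 0% = growth equal to vehicle treated cultures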; conditions: S. cerevisiae cln2 rad14 strain, active compounds read high
How it was run: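 The screen exposed genetically defined yeast (cln2 rad14) to test compounds and scored growth inhibition relative to vehicle-treated controls.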

[5] = NCI Yeast Anticancer Drug Screen. Data for the bub3 strain (AID 167); conditions: S. cerevisiae bub3 mutant strain, active compounds read high
How it was run: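 Steps: expose the mutant yeast strain to compound; grow alongside vehicle-treated cultures; measure growth; express inhibition against the vehicle cultures.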

[6] = NCI Yeast Anticancer Drug Screen. Data for the mlh1 rad18 strain (AID 175); conditions: S. cerevisiae mlh1 rad18 strain growth inhibition, active compounds read high
How it was run: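 Compound-treated yeast growth, normalised to vehicle controls. Strain bears defined DNA repair mutations.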

[7] = at 5.0 µM (retest, dose inferred, filed as 0.5)
[8] = at 50.0 µM (retest, dose inferred, filed as 5.0)

Measured: growth inhibition

CCOC(=O)C1=NNC(C(=O)c2ccccc2)C1c1ccccc1 (stereo not given)
active: [3]; [8] 83% | [3]; at 50.0 µM 81.2% | [5]; at 50.0 µM 81.8% | [6]; [8] 82%
inactive: [1]; [7] 3% | [1]; [8] 49% | [1]; at 50.0 µM 33.2% | [2]; [7] 10% | [2]; [8] 55% | [2]; at 50.0 µM 19.6% | [3]; [7] 20% | [4]; [7] 4% | [4]; [8] 19% | [4]; at 50.0 µM -20.3% | [5]; [7] 8% | [5]; [8] 40% | [6]; [7] 12% | [6]; at 50.0 µM 68.8%

COC(=O)c1ccc2c(c1)CC1(C2)Cc2ccccc2C1=O (stereo not given)
inactive: [1]; [7] 14% | [1]; at 50.0 µM 68% | [2]; [7] -20% | [3]; [7] -4% | [4]; [7] -37% | [4]; [8] 64% | [4]; at 50.0 µM 57.5% | [5]; [7] 6% | [6]; [7] -17%
active: [1]; [8] 88% | [2]; [8] 92% | [2]; at 50.0 µM 77% | [3]; [8] 84% | [3]; at 50.0 µM 83.5% | [5]; [8] 98% | [5]; at 50.0 µM 87.1% | [6]; [8] 94% | [6]; at 50.0 µM 79.5%

CC(CN1CCOCC1)(CN1CCOCC1)[N+](=O)[O-]
active: [1]; [8] 99% | [1]; at 50.0 µM 99.6% | [2]; [8] 100% | [2]; at 50.0 µM 99.8% | [3]; [8] 100% | [3]; at 50.0 µM 99.7% | [4]; [8] 99% | [4]; at 50.0 µM 99.3% | [5]; [8] 99% | [5]; at 50.0 µM 99.8% | [6]; [8] 99% | [6]; at 50.0 µM 99.5%
inactive: [1]; [7] 10% | [2]; [7] 8% | [3]; [7] 4% | [4]; [7] 3% | [5]; [7] 14% | [6]; [7] 13%

COc1ccc2c(c1)CCC/C2=N\NS(=O)(=O)c1c(C)cc(C)cc1C
inactive: [1]; [7] 15% | [1]; [8] 59% | [1]; at 50.0 µM 26.2% | [2]; [7] 16% | [2]; [8] 60% | [2]; at 50.0 µM -43.2% | [3]; [7] 16% | [3]; [8] 38% | [3]; at 50.0 µM 37.1% | [4]; [7] 8% | [4]; [8] 68% | [5]; [7] 11% | [5]; [8] 52% | [5]; at 50.0 µM 54.8% | [6]; [7] 26% | [6]; at 50.0 µM 5.7%
active: [4]; at 50.0 µM 73.5% | [6]; [8] 75%

O=C(O)C1(Cc2ccc3c(c2)CCC3)Cc2ccccc2C1
inactive: [1]; [7] 18% | [1]; [8] 18% | [2]; [7] -7% | [2]; [8] -7% | [3]; [7] 15% | [3]; [8] 15% | [4]; [7] 5% | [4]; [8] 5% | [5]; [7] -6% | [5]; [8] -6% | [6]; [7] 3% | [6]; [8] 3%
active: [1]; at 50.0 µM 90.3% | [2]; at 50.0 µM 91.9% | [3]; at 50.0 µM 88.5% | [4]; at 50.0 µM 89% | [5]; at 50.0 µM 90% | [6]; at 50.0 µM 86.8%

C=C(Br)CN(C)CC(=C)Br
inactive: [1]; [7] 0% | [1]; [8] 40% | [2]; [7] 7% | [2]; [8] -19% | [2]; at 50.0 µM -17.1% | [3]; [7] 4% | [3]; [8] -10% | [3]; at 50.0 µM 22.2% | [4]; [7] -15% | [4]; [8] -50% | [4]; at 50.0 µM 0.15% | [5]; [7] -2% | [5]; [8] 5% | [5]; at 50.0 µM -15% | [6]; [7] -6% | [6]; [8] 25% | [6]; at 50.0 µM 62.5%
active: [1]; at 50.0 µM 82%

CCc1cccc(CC)c1NC(=O)C1=C(C)NC(C)=C(C(=O)Nc2c(CC)cccc2CC)C1c1ccc2c(c1)OCO2
inactive: [1]; [7] 54% | [1]; [8] 54% | [2]; [7] 45% | [2]; [8] 45% | [3]; [7] 45% | [3]; [8] 45% | [4]; [7] 26% | [4]; [8] 26% | [5]; [7] 39% | [5]; [8] 39% | [6]; [7] 43% | [6]; [8] 43%
active: [1]; at 50.0 µM 91.9% | [2]; at 50.0 µM 92.5% | [3]; at 50.0 µM 93.2% | [4]; at 50.0 µM 91.3% | [5]; at 50.0 µM 89.2% | [6]; at 50.0 µM 87.5%

O=C(O)/C(=C/c1ccc(Cl)cc1)c1ccccc1
active: [4]; at 50.0 µM 90.7%
inactive: [1]; [7] -5% | [1]; [8] 23% | [1]; at 50.0 µM 4.7% | [2]; [7] -7% | [2]; [8] 23% | [2]; at 50.0 µM 44.5% | [3]; [7] -3% | [3]; [8] 27% | [3]; at 50.0 µM 10.6% | [4]; [7] -10% | [4]; [8] 39% | [5]; [7] -8% | [5]; [8] 17% | [5]; at 50.0 µM 9.95% | [6]; [7] -5% | [6]; [8] 45% | [6]; at 50.0 µM 39.6%

O=c1ccc2nc3ccccc3ccc-2c1
inactive: [1]; [7] -159% | [1]; [8] -139% | [1]; at 50.0 µM 23% | [2]; [7] -53% | [2]; [8] -55% | [2]; at 50.0 µM 15.2% | [3]; [7] -61% | [3]; [8] -64% | [3]; at 50.0 µM 18.3% | [4]; [7] -46% | [4]; [8] -58% | [4]; at 50.0 µM 20.6% | [5]; [7] -63% | [5]; [8] -79% | [5]; at 50.0 µM 62% | [6]; [7] -117% | [6]; [8] -110% | [6]; at 50.0 µM 62.5%

CNCC(OB(c1ccccc1)c1ccccc1)c1ccccc1 (stereo not given)
inactive: [1]; [7] 4% | [1]; at 50.0 µM -22.9% | [2]; [7] 12% | [2]; at 50.0 µM -5.2% | [3]; [7] 1% | [3]; at 50.0 µM 61.7% | [4]; [7] 9% | [4]; at 50.0 µM -26.6% | [5]; [7] -7% | [5]; at 50.0 µM 5.75% | [6]; [7] 0% | [6]; at 50.0 µM 44.1%
active: [1]; [8] 99% | [2]; [8] 99% | [3]; [8] 95% | [4]; [8] 99% | [5]; [8] 99% | [6]; [8] 99%
